# Pol iota inh = DNA polymerase iota (human) inhibition. Potency, µM (highest dose often 115 µM), inactives show at the top dose activity, negative = inhibition, hits mostly inhibitors. Pol iota fluorescent replication assay, 10 min. actives 1% (n = 390,000). AID 588590. Q9UNA4
#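 Pol iota at 10 nM preincubated 15 min with compounds at room temperature; reaction started with fluorescent substrate, 50 nM final. Fluorescence read kinetically at 0 and 10 min; buffer-only wells as negative control.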
# Pol eta inh = DNA polymerase eta (human) inhibition. Q9Y253. recombinant Pol eta, fluorescent DNA replication assay. Potency, µM (doses to about 114 µM), for the others: top-dose activity change, negative = inhibition, actives largely listed as inhibitors. actives 1.2% (n = 390,000). AID 588591; further: on the % scale 0 is the no-effect control and ±100 the full control effect
#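 Pol eta at 10 nM preincubated with compounds 15 min at room temperature; reaction started with fluorescent substrate (50 nM final) and read kinetically at 0 and 10 min.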
# Pol kappa inh = DNA polymerase kappa (human) inhibition; Q9UBT6; purified Pol kappa, fluorescent DNA synthesis assay, 10 min; Potency, µM (top dose mostly 107 µM), for inactives: at the highest dose activity, negative = inhibition, most hits filed as inhibitors; actives 0.53% (n = 400,000); further: on the % scale 0 is the no-effect control and ±100 the full control effect
#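 Enzyme at 10 nM met test compounds for 15 min at room temperature. Substrate addition (50 nM final) began the reaction, which was monitored by fluorescence at 0 and 10 min.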
# FEN1 inh-1 = inhibitors of human flap endonuclease 1 | P39748 | Recombinant FEN1 flap cleavage, fluorescence, 15 min | Potency, µM (series often up to 114 µM), without a hit: at the top dose activity change, negative = inhibition, usual class: inhibitors | actives 0.35% (n = 390,000); further: on the % scale 0 is the no-effect control and ±100 the full control effect; nearly all actives have a fitted effect of over 65% in size
#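 With each library titrated from low to high concentration, compounds met 10 nM FEN1 for 15 min at room temperature before 50 nM substrate was added; readings at 0 and 15 min fed four-parameter Hill curve fits.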
# WRN helicase inh-1 = WRN helicase (human) inhibition. Q14191. AID 651768. WRN helicase unwinding, fluorescent forked duplex, kinetic. actives 0.46% (n = 360,000). Potency, µM (top dose mostly 114 µM), for inactives: at the top dose activity change, negative = inhibition, usual class: inhibitors; further: on the % scale 0 is the no-effect control and ±100 the full control effect; nearly all actives have a fitted effect of over 55% in size
#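 WRN at 20 nM final was preincubated with compound for 15 min at room temperature; reaction started with 100 nM forked duplex oligonucleotide carrying fluorophore and quencher plus 2 mM ATP (final). Unwinding followed kinetically by red fluorescence (ex 525/em 598 nm).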
# Pol beta inh = inhibitors of human DNA polymerase beta; P06746; Pol beta primer extension/strand displacement, fluorescence kinetic; Potency, µM (doses to about 114 µM), without a hit: at the top dose activity change, negative = inhibition, hits mostly inhibitors; actives 1.3% (n = 340,000); further: on the % scale 0 is the no-effect control and ±100 the full control effect
#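 Pol beta (10 nM) and compounds were preincubated 15 min at room temperature, then 50 nM substrate (final) started primer extension/strand displacement. Reads were taken at 0 and 10 min; concentration-response data were fitted to a four-parameter Hill equation.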
# FEN1 inh-2 = confirmation of human FEN1 inhibitors; Potency, µM, hits mostly inhibitors; FEN1 flap cleavage, TAMRA/BHQ2 fluorogenic DNA substrate; actives 79% (n = 880); shares compounds with FEN1 inh-1; further: nearly all actives have a fitted effect of over 60% in size
# WRN helicase inh-2 = WRN helicase inhibition, cherry-pick retest | actives 63% (n = 610) | shares compounds with WRN helicase inh-1 | Potency, µM (highest dose often 57.1 µM), without a hit: at the top dose activity, negative = inhibition, hits mostly inhibitors | AID 720497 | WRN helicase DNA unwinding, fluorescence kinetic; further: nearly all actives have a fitted effect of over 65% in size
# TO displacement = counter-screen for WRN helicase inhibitors: DNA binding | actives 10% (n = 610) | Potency, µM (doses to about 57.1 µM), for inactives: at the highest dose activity change, negative = inhibition, hits mostly inhibitors | thiazole orange DNA binding displacement, fluorescence | AID 720499 | shares compounds with WRN helicase inh-1;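 further: drop in dye fluorescence marks compound binding to DNA; on the % scale 0 is the no-effect control and ±100 the full control effect; nearly all actives have a fitted effect of over 60% in size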
# BLM counter = blocks human BLM helicase in WRN counterscreen; actives 60% (n = 610); Recombinant BLM helicase DNA unwinding, red fluorescence; shares compounds with WRN helicase inh-1; Potency, µM (highest dose often 57.1 µM), without a hit: at the top dose activity change, negative = inhibition, usual class: inhibitors; further: nearly all actives have a fitted effect of over 60% in size
# * marks the source's active call; other numbers are inactive results; ? = inconclusive; nt = not tested or not shown; [ ] = another dose, or the depositor's remark. The list is not random: actives were taken first. Their share in the collection is about 2.4%. The call rests on the fitted dose curve; in most records, active means well fitted curve in the direction sought with a large enough effect; inconclusive means small, poorly fitted or top-dose-only effect, or another doubt; inactive means no such curve, though single readings can be large; an effect the other way counts as inactive or inconclusive. Potency means the concentration at half of the fitted maximal effect.
SMILES,Pol iota inh,Pol eta inh,Pol kappa inh,FEN1 inh-1,WRN helicase inh-1,Pol beta inh,WRN helicase inh-2,TO displacement,BLM counter,others
CCNC(=O)[C@H]1O[C@@H](n2cnc3c(N)ncnc32)[C@H](O)[C@H]1O,5%[58.9 µM],-7%[57.1 µM],nt,nt,nt,15%[57.1 µM],nt,nt,nt,
COC(=O)C(O)C(O)(CCC(C)C)C(=O)OC1C(OC)=CC23CCCN2CCc2cc4c(cc2C13)OCO4 (centres undefined),nt,nt,-4%[60.1 µM],nt,nt,nt,nt,nt,nt,
CCCCN1C(=O)/C(=C\c2ccco2)C(=O)N(CCc2ccccc2)C1=O,?,40µM*,25µM*,56µM*,32µM*,8.9µM*,?,-9%,22µM*,
N=C(N)c1ccc(CS(=O)(=O)F)cc1,nt,nt,-9%[60.1 µM],nt,nt,nt,nt,nt,nt,
CN1C(=O)C(=Cc2ccc(N3CCCCCC3)o2)C(=O)N(C)C1=S,?,?,-22%,-3%,-47%,?,nt,nt,nt,
CCC(C)N1C(=O)/C(=C\c2cnc(N(C)C)nc2)C(=O)NC1=S (centres undefined),?,-7%,2%,-1%,50µM*,15%,-6%,7%,-18%,
CN(C)CC(C(=O)Cc1ccccc1)c1ccccc1 (centres undefined),?,-13%,-6%,13%,45µM*,nt,0.3µM*,3%,?,
CN1CCC(N(C)c2ncnc3ccc(Br)cc23)CC1,27%,-4%,-5%,-7%,6%,?,nt,nt,nt,
CN1C(=O)C(=Cc2ccccc2Oc2ccc(Cl)cc2)C(=O)N(C)C1=O,0%,-6%,-4%,0%,45µM*,3%,19µM*,-27%,7.6µM*,
Nc1c([N+](=O)[O-])ccc(Oc2ccccc2)c1Cl,nt,nt,2%[60.1 µM],nt,nt,nt,nt,nt,nt,
CCOc1cc(C=C2C(=O)NC(=O)NC2=O)ccc1OCC(=O)N1CCOCC1,12%,-10%,-3%,-6%,?,17%,-4%,-3%,-11%,
CC(=O)OCC1=C[C@H]2[C@@H]3C(C)(C)[C@]3(OC(=O)Cc3ccccc3)C[C@@H](C)[C@]2(O)[C@@H]2C=C(C)C(=O)[C@@]2(O)C1,nt,nt,-3%[12 µM],nt,nt,nt,nt,nt,nt,
CCCN1CCC[C@@H]2Cc3cn[nH]c3C[C@H]21,nt,nt,-4%[60.1 µM],nt,nt,nt,nt,nt,nt,
O=C1NC(=O)C(=Cc2ccccc2[N+](=O)[O-])C(=O)N1,-1%,-4%,-14%,8%,40µM*,nt,5%,-2%,0%,
COc1cc(C=C2C(=O)NC(=O)NC2=O)ccc1OS(=O)(=O)c1ccccc1[N+](=O)[O-],?,-19%,-14%,-24%,28µM*,20%,-20%,-10%,-4%,
CC1C(=O)OC2C1CC[C@@]1(C)C=CC(=O)[C@@]3(C)O[C@@]213 (some centres undefined),nt,nt,-4%[60.1 µM],nt,nt,nt,nt,nt,nt,
Cc1ccc(S(=O)(=O)Oc2ccccc2C=C2C(=O)N(C)C(=O)N(C)C2=O)cc1,-18%,2%,-11%,0%,45µM*,-13%,-22%,-3%,-18%,
C=CCc1cc(C=C2C(=O)N(C)C(=O)N(C)C2=O)cc(OCC)c1OCc1ccccc1,-18%,?,-3%,-8%,45µM*,1%,-18%,-17%,?,
C[C@@H]1Cc2c(Cl)cc(C(=O)N[C@H](Cc3ccccc3)C(=O)O)c(O)c2C(=O)O1,nt,nt,-1%[60.1 µM],nt,nt,nt,nt,nt,nt,
C[C@H]1O[C@@H](O[C@H]2[C@@H](O)C[C@@H](O[C@H]3[C@@H](O)C[C@H](O[C@H]4CC[C@@]5(C)[C@H](CC[C@@H]6[C@@H]5CC[C@]5(C)[C@@H](C7=CC(=O)OC7)CC[C@]65O)C4)O[C@@H]3C)O[C@@H]2C)C[C@H](O)[C@@H]1O,nt,nt,nt,18%,nt,nt,nt,nt,nt,

# From PubChem
